Source: PubChem BioAssay (Tox21)
Unmarked numbers belong to inactive results. Results filed as inconclusive are left out. Where a call stands in place of a potency, no number is given. Activity calls are given as the source filed them. Unless noted, calls come from the whole dose curve; as a rule, active = well fitted curve in the direction sought with a large enough effect in the repeat runs; inconclusive = weak or mixed curves; inactive = no such curve, though single readings can be large; an effect the other way counts as inactive or inconclusive.

How the values were obtained:
[1] = qHTS assay to identify small molecule HDAC inhibitors - cell viability counter screen (AID 1259365); note: series mostly up to about 92 µM; nearly all actives have a fitted effect of over 50% in size
Method in brief: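 After overnight seeding at 1,500 cells per well, wild-type HCT-116 cultures took up compounds in DMSO for 2hr at 37 C. Viable cell content came from luminescence with CellTiter-Glo.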

[2] = qHTS assay to identify small molecule agonists of the sonic hedgehog signaling (Shh) pathway - cell viability counter screen (AID 1259366); note: nearly all actives have a fitted effect of over 50% in size
Method in brief: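 Same-well cytotoxicity read. Gli1-Luc reporter 3T3 cells; compounds 24hr, 37C/5% CO2; CellTiter-Fluor fluorescence.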

[3] = qHTS assay to identify small molecule antagonists of the sonic hedgehog signaling (Shh) pathway - cell viability counter screen (AID 1259367); note: nearly all actives have a fitted effect of over 55% in size
Method in brief: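 Conditioned medium drove Shh signaling in 3T3 Gli1-Luc cells exposed to compounds at 37C and 5% CO2. Viability was determined from CellTiter-Fluor fluorescence, with reagent incubated 1 hr after 23 hr of treatment.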

[4] = qHTS assay to identify small molecule agonists of the sonic hedgehog signaling (Shh) pathway (AID 1259368; calls by dose curve;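 note: NIH/3T3-derived 3T3Gli1-Luc cells carrying a stable Gli1-driven firefly luciferase reporter; series mostly up to about 92 µM; nearly all actives have a fitted effect of over 15% in size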)
Method in brief: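 Hedgehog pathway agonism scored by increased firefly luciferase luminescence in 3T3Gli1-Luc cells treated 24 hr at 37 C; detection used a 30 min room-temperature reagent incubation.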

[5] = qHTS assay to identify small molecule antagonists of the sonic hedgehog signaling (Shh) pathway (AID 1259369; calls by dose curve; note: nearly all actives have a fitted effect of over 45% in size)
Method in brief: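 NIH/3T3 stable Gli1-Luc clone, 2,000 cells/well, 4hr settle; cpd + conditioned medium 24hr; Luc reagent 30min RT; luminescence.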

[6] = molecular target: Estrogen receptor beta (Homo sapiens) (UniProt Q92731); test: qHTS assay to identify small molecule agonists of the estrogen receptor beta (ER-beta) signaling pathway (AID 1259377; active = well fitted activation curve with a large enough effect in the signal ratio in the repeat runs, not every such curve was filed as active; the % refers to the signal ratio)
Method in brief: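 Read-out: beta-lactamase FRET fluorescence. Cell line: ER-beta-UAS-bla HEK293T in 2% charcoal-stripped FBS. Exposure: 16 hr at 37C. Substrate step: 2 h at room temperature.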

[7] = molecular target: Estrogen receptor beta (Homo sapiens) (UniProt Q92731); test: qHTS assay to identify small molecule antagonists of the estrogen receptor beta (ER-beta) signaling pathway (AID 1259378; active = well fitted inhibition curve with a large enough effect in the signal ratio in the repeat runs, not every such curve was filed as active; the % refers to the signal ratio)
Method in brief: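 ER-beta-UAS-bla HEK293T (GripTite) cells in 2% charcoal-stripped FBS medium were preincubated 6 hr at 37C, dosed with compound, then stimulated with 1 nM E2 (final) for 16 hr; beta-lactamase reporter read by B/G FRET fluorescence after 2 hr substrate loading.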

[8] = qHTS assay to identify small molecule agonists of the androgen receptor (AR) signaling pathway in the presence of an antagonist - cell viability counter screen (AID 1259379);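 note: MDA-kb2 human breast cancer cells carrying an MMTV luciferase reporter; series mostly up to about 92 µM; nearly all actives have a fitted effect of over 25% in size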
Method in brief: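 MDA-kb2 viability measured by CellTiter-Fluor fluorescence in the same wells as the luciferase signal; nilutamide 3.0uM final; 15-point compound titration; 16 hr at 37C.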

[9] = qHTS assay to identify small molecule agonists of the estrogen receptor beta (ER-beta) signaling pathway - cell viability counter screen (AID 1259380); note: nearly all actives have a fitted effect of over 30% in size
Method in brief: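 Measured: luminescence from CellTiter-Glo after 30 min at room temperature, added to wells already read for the LiveBLAzer FRET reporter (2 hr substrate); ER-beta-UAS-bla HEK293T cells had 16 hr compound treatment at 37C, 5% CO2.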

[10] = qHTS assay to identify small molecule antagonists of the estrogen receptor beta (ER-beta) signaling pathway - cell viability counter screen (AID 1259382); note: series mostly up to about 92 µM; nearly all actives have a fitted effect of over 55% in size
Method in brief: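 Readout: luminescence, CellTiter-Glo, same wells as bla assay. System: ER-beta-UAS-bla GripTite HEK293T, 2% charcoal-stripped FBS. Exposure: compounds plus 1nM 17-beta-estradiol, 16 hr, 37C.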

[11] = molecular target: Estrogen receptor (Homo sapiens) (UniProt P03372); test: qHTS assay to identify small molecule agonists of the estrogen receptor alpha (ER-alpha) signaling pathway in the presence of an antagonist (AID 1259383; calls by dose curve; note: top concentration of the series differs between compounds; nearly all actives have a fitted effect of over 15% in size)
Method in brief: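 Quantitative HTS confirmation: compounds titrated at 15 concentrations onto estrogen-deprived VM7Luc4E2 cells carrying a four-ERE luciferase construct, with ICI-182,780 present at 10.0nM final. Signal is luminescence after 22hr exposure.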

[12] = qHTS assay to identify small molecule agonists or antagonists of the thyroid stimulating hormone receptor (TSHR) signaling pathway - wild type cell line counter screen (AID 1259384; calls by dose curve)
Method in brief: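 Wild-type HEK293 cells were plated 18 h at 37 C/5% CO2, pin-dosed with compound plus Ro20-1724 medium, held 30 min at room temperature, then given cAMP-d2 and anti-cAMP-cryptate; fluorescence was read after 1 h. Fifteen concentrations, triplicate.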

[13] = molecular target: Thyrotropin receptor (Homo sapiens) (UniProt P16473); test: qHTS assay to identify small molecule antagonists of the thyroid stimulating hormone receptor (TSHR) signaling pathway (AID 1259385; calls by dose curve; note: nearly all actives have a fitted effect of over 20% in size)
Method in brief: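 TSHR-HEK293 cells were plated and held 18 h at 37C/5% CO2, then given compound plus Ro20-1724 and stimulated with TSH at 1.5 ng/mL final. After 30 min at room temperature, cAMP was detected with cAMP-d2/anti-cAMP-cryptate (1 h) by fluorescence.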

[14] = qHTS assay to identify small molecule agonists of the estrogen receptor alpha (ER-alpha) signaling pathway in the presence of an antagonist - cell viability counter screen (AID 1259386);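 note: series mostly up to about 92 µM; cells exposed to compounds for 22 h at 37 °C before the viability read; nearly all actives have a fitted effect of over 30% in size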
Method in brief: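 The test measures whether compounds kill ER-alpha reporter cells (VM7Luc4E2) under antagonist co-treatment (ICI-182,780, 10.0nM). Fluorescence from CellTiter-Fluor is read after a 22hr exposure.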

[15] = molecular target: Progesterone receptor (Homo sapiens) (UniProt P06401); test: qHTS assay to identify small molecule agonists of the progesterone receptor (PR) signaling pathway (AID 1346784; calls by dose curve; note: nearly all actives have a fitted effect of over 30% in size; note: potency is the fitted concentration of half-maximal effect)
Method in brief: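 Compounds were tested for PR agonism in HEK 293T cells bearing a beta-lactamase gene under UAS control. Treatment lasted 16 hr at 37C; signal came from fluorescence of a FRET substrate.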

[16] = molecular target: Progesterone receptor (Homo sapiens) (UniProt P06401); test: qHTS assay to identify small molecule antagonists of the progesterone receptor (PR) signaling pathway (AID 1346795; active = well fitted inhibition curve with a large enough effect in the signal ratio in the repeat runs, not every such curve was filed as active; the % refers to the signal ratio)
Method in brief: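 In HEK293T cells bearing the PR-UAS-bla reporter, compound effects on promegestone-driven (1 nM) beta-lactamase expression are assessed after 16 hr using a fluorescent FRET substrate incubated 2 hr at room temperature.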

[17] = qHTS assay to identify small molecule antagonists of the TGF-beta/Smad signaling pathway - cell viability counter screen (AID 1346824); note: nearly all actives have a fitted effect of over 50% in size
Method in brief: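 SBE-bla HEK 293T cells were plated overnight at 37 C, then given compounds in DMSO plus TGF-beta1 (added as 0.25 ng/mL solution) for 5 hr. After the bla read, CellTiter-Glo was added to the same wells and luminescence read after 30 min at room temperature.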

[18] = molecular target: Androgen receptor (Homo sapiens) (UniProt P10275); test: qHTS assay to identify small molecule agonists of the androgen receptor (AR) signaling pathway in the presence of an antagonist (AID 1259381; calls by dose curve; note: nearly all actives have a fitted effect of over 15% in size)
Method in brief: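 Luminescent ONE-Glo read, 30min at room temperature, follows 16hr compound exposure (15 concentrations) of MDA-kb2 cells at 37C, 0% CO2, with nilutamide added at 3.0uM final.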

[19] = qHTS assay to identify small molecule antagonists of the progesterone receptor (PR) signaling pathway - cell viability counter screen (AID 1346798); note: series mostly up to about 92 µM; nearly all actives have a fitted effect of over 50% in size
Method in brief: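 Following a 4 hr attachment, PR-UAS-bla HEK293T cells in charcoal-stripped FBS medium were exposed to compounds with R5020 for 16 hr; CellTiter-Glo was added and luminescence read after 30 min at room temperature.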

[20] = qHTS assay to identify small molecule agonists of the progesterone receptor (PR) signaling pathway - cell viability counter screen (AID 1346799; calls by dose curve; note: nearly all actives have a fitted effect of over 45% in size)
Method in brief: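 Here, 3,000 PR-UAS-bla HEK293T cells per well were treated with compounds for 16 hr after a 6 hr preincubation at 37C and 5% CO2; cell viability is the CellTiter-Glo luminescence signal.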

Androgen receptor (Homo sapiens), sequence (P10275 whole entry, looked up): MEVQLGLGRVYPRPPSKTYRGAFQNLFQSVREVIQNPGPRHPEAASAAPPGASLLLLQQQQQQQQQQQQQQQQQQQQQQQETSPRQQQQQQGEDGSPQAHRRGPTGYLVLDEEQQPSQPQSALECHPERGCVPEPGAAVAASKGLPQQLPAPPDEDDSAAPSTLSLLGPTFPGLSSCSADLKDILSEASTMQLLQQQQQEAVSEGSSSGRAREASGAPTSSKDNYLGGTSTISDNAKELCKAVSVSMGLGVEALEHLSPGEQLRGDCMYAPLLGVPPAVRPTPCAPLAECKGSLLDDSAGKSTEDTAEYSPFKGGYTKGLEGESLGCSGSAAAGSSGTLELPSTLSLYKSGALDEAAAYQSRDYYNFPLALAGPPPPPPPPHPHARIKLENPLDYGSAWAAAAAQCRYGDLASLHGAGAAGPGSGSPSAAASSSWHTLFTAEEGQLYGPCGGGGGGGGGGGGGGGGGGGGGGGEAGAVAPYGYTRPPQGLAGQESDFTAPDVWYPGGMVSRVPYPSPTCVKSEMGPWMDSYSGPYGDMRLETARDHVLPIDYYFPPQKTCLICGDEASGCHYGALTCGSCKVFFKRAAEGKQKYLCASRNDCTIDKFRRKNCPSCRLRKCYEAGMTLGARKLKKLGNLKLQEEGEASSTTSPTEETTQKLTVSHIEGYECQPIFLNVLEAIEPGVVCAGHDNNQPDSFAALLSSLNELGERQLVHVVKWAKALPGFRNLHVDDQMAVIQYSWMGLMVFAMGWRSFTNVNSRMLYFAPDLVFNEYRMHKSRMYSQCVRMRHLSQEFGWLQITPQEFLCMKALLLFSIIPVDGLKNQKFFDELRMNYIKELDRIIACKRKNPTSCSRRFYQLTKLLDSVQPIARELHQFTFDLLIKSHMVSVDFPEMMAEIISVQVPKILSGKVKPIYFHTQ
Estrogen receptor (Homo sapiens), sequence (P03372 whole entry, looked up): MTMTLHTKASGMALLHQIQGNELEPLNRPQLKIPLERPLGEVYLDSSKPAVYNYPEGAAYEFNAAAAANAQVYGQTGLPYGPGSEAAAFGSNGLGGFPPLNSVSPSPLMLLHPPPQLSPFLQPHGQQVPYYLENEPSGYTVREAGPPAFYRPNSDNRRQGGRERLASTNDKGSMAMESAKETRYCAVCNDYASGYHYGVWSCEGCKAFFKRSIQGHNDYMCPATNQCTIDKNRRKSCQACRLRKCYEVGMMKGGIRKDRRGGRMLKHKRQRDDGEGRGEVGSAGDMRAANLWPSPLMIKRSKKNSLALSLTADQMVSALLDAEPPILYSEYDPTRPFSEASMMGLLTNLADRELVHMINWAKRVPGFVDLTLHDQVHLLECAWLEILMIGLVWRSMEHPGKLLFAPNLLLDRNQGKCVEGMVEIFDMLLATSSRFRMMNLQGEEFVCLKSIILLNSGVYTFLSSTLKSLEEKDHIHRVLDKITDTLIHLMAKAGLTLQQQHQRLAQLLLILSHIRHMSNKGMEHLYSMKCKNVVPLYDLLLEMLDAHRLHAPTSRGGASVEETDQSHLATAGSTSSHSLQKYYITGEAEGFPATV
Thyrotropin receptor (Homo sapiens), sequence (P16473 whole entry, looked up): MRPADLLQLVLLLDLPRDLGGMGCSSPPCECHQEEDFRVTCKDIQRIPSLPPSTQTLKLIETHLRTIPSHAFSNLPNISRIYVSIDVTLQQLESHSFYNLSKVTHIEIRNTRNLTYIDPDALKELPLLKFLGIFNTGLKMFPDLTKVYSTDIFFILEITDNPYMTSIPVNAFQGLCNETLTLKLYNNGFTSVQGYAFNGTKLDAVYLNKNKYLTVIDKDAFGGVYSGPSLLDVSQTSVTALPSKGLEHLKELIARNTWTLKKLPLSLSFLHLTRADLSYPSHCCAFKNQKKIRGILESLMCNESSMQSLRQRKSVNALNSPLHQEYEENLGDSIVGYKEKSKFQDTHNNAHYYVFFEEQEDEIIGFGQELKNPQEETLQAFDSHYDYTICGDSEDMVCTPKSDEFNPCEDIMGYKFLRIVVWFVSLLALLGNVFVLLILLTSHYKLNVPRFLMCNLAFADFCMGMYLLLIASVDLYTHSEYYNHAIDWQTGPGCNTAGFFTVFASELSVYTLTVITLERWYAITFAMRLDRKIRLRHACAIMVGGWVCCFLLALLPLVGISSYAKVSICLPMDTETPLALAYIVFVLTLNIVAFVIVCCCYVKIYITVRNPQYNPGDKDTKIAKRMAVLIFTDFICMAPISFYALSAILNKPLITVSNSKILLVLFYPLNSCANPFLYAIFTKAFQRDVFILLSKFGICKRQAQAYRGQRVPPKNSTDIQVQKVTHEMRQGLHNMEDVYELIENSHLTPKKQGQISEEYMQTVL
Progesterone receptor (Homo sapiens), sequence (P06401 whole entry, looked up): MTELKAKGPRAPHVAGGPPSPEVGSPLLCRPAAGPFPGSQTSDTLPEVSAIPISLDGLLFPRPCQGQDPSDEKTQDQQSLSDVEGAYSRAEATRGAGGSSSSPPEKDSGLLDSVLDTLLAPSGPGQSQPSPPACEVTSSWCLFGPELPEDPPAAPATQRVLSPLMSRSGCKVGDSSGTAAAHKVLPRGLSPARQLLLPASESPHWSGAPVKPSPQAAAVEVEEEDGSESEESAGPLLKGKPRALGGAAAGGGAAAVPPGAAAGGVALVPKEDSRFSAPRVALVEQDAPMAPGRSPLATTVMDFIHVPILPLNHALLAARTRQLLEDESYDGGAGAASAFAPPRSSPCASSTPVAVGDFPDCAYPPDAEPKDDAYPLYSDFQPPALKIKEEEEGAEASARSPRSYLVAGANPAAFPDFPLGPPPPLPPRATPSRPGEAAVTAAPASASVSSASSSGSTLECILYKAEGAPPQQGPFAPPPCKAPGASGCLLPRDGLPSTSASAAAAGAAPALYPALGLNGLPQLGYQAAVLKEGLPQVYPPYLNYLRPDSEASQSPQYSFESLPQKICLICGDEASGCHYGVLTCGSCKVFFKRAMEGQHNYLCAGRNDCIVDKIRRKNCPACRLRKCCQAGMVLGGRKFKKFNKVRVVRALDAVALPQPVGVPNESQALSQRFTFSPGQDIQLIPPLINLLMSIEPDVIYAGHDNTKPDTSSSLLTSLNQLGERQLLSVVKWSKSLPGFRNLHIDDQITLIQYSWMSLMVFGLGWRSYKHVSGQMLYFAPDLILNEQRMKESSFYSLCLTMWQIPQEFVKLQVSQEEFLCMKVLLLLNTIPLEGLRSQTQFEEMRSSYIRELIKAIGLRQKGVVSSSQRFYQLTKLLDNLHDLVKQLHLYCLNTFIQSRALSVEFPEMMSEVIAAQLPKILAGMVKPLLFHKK
Estrogen receptor beta (Homo sapiens), sequence (Q92731 whole entry, looked up): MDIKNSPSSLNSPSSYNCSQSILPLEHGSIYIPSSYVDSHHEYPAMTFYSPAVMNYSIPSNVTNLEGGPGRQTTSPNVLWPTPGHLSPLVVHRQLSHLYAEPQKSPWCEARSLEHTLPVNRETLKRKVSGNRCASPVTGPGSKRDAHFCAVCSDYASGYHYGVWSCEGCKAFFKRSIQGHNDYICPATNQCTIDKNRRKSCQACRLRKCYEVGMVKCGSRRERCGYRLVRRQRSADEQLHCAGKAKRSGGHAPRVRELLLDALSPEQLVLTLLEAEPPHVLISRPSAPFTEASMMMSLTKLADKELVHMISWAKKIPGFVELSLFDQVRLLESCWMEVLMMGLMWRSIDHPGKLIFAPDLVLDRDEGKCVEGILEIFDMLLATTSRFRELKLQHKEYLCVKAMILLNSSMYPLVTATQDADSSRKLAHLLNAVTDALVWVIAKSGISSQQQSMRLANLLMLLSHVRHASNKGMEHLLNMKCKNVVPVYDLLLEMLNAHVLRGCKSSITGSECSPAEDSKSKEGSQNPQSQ

Compound | outcome [1] | outcome [2] | outcome [3] | outcome [4] | Potency [5] | Potency [6] | Potency [7] | outcome [8] | outcome [9] | outcome [10] | Potency [11] | outcome [12] | outcome [13] | outcome [14] | Potency [15] | Potency [16] | outcome [17] | outcome [18] | outcome [19] | outcome [20]
Cc1c(Cl)cccc1Cl | inactive | inactive | inactive | inactive | inactive | inactive | inactive | inactive | inactive | inactive | inactive | inactive | inactive | inactive | inactive | inactive | inactive |  |  | 
CCCCCCCCCOC(=O)c1ccccc1C(=O)OCCCCCCCCC | inactive | inactive | inactive | inactive | inactive | inactive | inactive | inactive | inactive | inactive | inactive | inactive | inactive | inactive | inactive | inactive | inactive | inactive |  | 
CCC/C=C(\C=O)CC | inactive | inactive | inactive | inactive | inactive | inactive | inactive | inactive | inactive |  | inactive | inactive | inactive |  | inactive | inactive | inactive |  | inactive | inactive
Cc1ccnc(N)c1 | inactive | inactive | inactive | inactive | inactive | inactive | inactive | inactive | inactive | inactive |  | inactive | inactive | inactive | inactive | inactive | inactive |  | inactive | 
C[C@]12CCC(=O)C=C1CC[C@H]1[C@@H]3CC[C@](O)(C(=O)CO)[C@@]3(C)C[C@H](O)[C@@]12F | inactive | inactive | inactive | inactive | inactive | inactive |  | inactive | inactive | inactive |  | inactive | inactive | inactive | 1680 nM (active) | inactive | inactive |  | inactive | 
OC1(c2ccc(Cl)cc2)CCNCC1 | inactive | inactive | inactive | inactive | inactive | inactive |  | inactive | inactive | inactive | inactive | inactive | inactive | inactive | inactive | inactive | inactive | inactive | inactive | 
CC(C)(CO)C(O)C(=O)NCCCO (centres undefined) | inactive | inactive | inactive | inactive | inactive | inactive |  | inactive | inactive | inactive | inactive |  | inactive | inactive | inactive | inactive | inactive |  | inactive | inactive
OCC1(CO)COCOC1 | inactive | inactive | inactive | inactive | inactive | inactive |  | inactive | inactive | inactive |  | inactive | inactive | inactive | inactive |  | inactive |  | inactive | 
CCCCCCCCCCCCCCC(=O)NC(CO)CCCCCCCCCCCCCC (centres undefined) | inactive | inactive | inactive | inactive | inactive | inactive |  | inactive | inactive | inactive | inactive | inactive |  | inactive | inactive | inactive | inactive |  | inactive | inactive
CC(C)OC(=O)OCOP(=O)(CO[C@H](C)Cn1cnc2c(N)ncnc21)OCOC(=O)OC(C)C | inactive | inactive | inactive | inactive | inactive | inactive |  | inactive | inactive |  |  | inactive | inactive | inactive | inactive | inactive | inactive |  | inactive | 
CNCCS(=O)(=O)O | inactive | inactive | inactive | inactive | inactive |  | inactive | inactive | inactive | inactive |  | inactive | inactive | inactive | inactive | inactive | inactive |  | inactive | 
CSc1cnccn1 | inactive | inactive | inactive | inactive | inactive | inactive | inactive | inactive | inactive |  |  | inactive | inactive | inactive | inactive | inactive | inactive |  | inactive | inactive
N#Cc1cscn1 | inactive | inactive | inactive | inactive | inactive | inactive |  | inactive | inactive | inactive |  | inactive | inactive | inactive | inactive | inactive | inactive |  | inactive | 
COCCc1ccccn1 | inactive | inactive | inactive | inactive | inactive |  |  | inactive | inactive | inactive |  | inactive | inactive | inactive | inactive | inactive | inactive | inactive | inactive | 
CCC(=O)c1c(O)cc(O)cc1O | inactive | inactive | inactive | inactive | inactive |  | inactive | inactive |  | inactive | inactive | inactive | inactive |  | inactive |  | inactive | inactive | inactive | inactive
CCOc1ccccc1OCC1CNCCO1 (centres undefined) | inactive | inactive | inactive | inactive | inactive | inactive |  | inactive | inactive | inactive |  | inactive | inactive | inactive | inactive | inactive | inactive | inactive | inactive | inactive
O=C(O)CNC(=O)CNC(=O)CNC(=O)CSC(=O)c1ccccc1 | inactive | inactive | inactive | inactive | inactive | inactive |  | inactive | inactive | inactive | inactive | inactive | inactive | inactive | inactive | inactive | inactive |  | inactive | inactive
